Measured values: PubChem BioAssay AID1159580 (chemical genetic matrix, 2015)
“And” between values parts separate entries of the source, which are not always exact repeats. Equal entries are not always repeated. Out of some 5,500 compounds screened, about 2,000 (36%) were called active. Inconclusive results (about 18%) are left out. No stated cut-off is given here; in the data, active means normalized growth mostly below about 0.91 (no sharp cut-off); inconclusive means no clear call, values can overlap the other calls; inactive means mostly above about 0.92. Some of the results follow.

Test: chemical genetic growth profiling, strain panel (AID 1159580);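 further: tested at 20 µM; growth read once vehicle control cultures reached saturation at 30 °C; 1 = growth at the plate median or of vehicle wells; lower values mean less growth of the strain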
Settings: S. cerevisiae deletion strains, growth OD

Measured: normalized growth

CC1=C(/C=C/C(C)=C/C=C/C(C)=C/C(=O)O)C(C)(C)CCC1
active: locus YDR137W, strain rgp1, active compounds read low 0.824 | locus YDR392W, strain spt3, active compounds read low 0.513
inactive: locus YAL013W, strain DEP1, active compounds read low 0.993 and 1.03 | locus YAL021C, strain ccr4, active compounds read low 1.01 | locus YAL026C, strain drs2, active compounds read low 0.958 | locus YAL030W, strain snc1, active compounds read low 0.996 | locus YAL040C, strain CLN3, active compounds read low 1.03 | locus YBL061C, strain skt5, active compounds read low 0.952 | locus YBR009C, strain hhf1, active compounds read low 0.968 | locus YBR021W, strain FUR4, active compounds read low 1.04 | locus YBR023C, strain chs3, active compounds read low 0.959 | locus YBR171W, strain sec66, active compounds read low 1 | locus YBR229C, strain ROT2, active compounds read low 1.01 | locus YBR231C, strain swc5, active compounds read low 0.996 | locus YBR279W, strain paf1, active compounds read low 0.994 | locus YCL011C, strain gbp2, active compounds read low 0.976 | locus YCL016C, strain dcc1, active compounds read low 0.951 | locus YCL029C, strain bik1, active compounds read low 1.02 | locus YCL061C, strain MRC1 (second series), active compounds read low 1.01 | locus YCL061C, strain MRC1, active compounds read low 0.969 | locus YCL069W, strain vba3, active compounds read low 1 | locus YCR088W, strain abp1, active compounds read low 0.993 | locus YDL005C, strain med2, active compounds read low 0.998 | locus YDL035C, strain GPR1, active compounds read low 0.998 | locus YDL040C, strain nat1, active compounds read low 1 | locus YDL074C, strain BRE1, active compounds read low 0.995 | locus YDL101C, strain DUN1, active compounds read low 1.01 | locus YDL134C, strain PPH21, active compounds read low 1.01 | locus YDL185W, strain tfp1, active compounds read low 1.03 | locus YDL192W, strain arf1, active compounds read low 1.03 | locus YDR001C, strain nth1, active compounds read low 1 | locus YDR069C, strain doa4, active compounds read low 0.979 | locus YDR101C, strain arx1, active compounds read low 1.03 | locus YDR150W, strain NUM1, active compounds read low 1.02 and 1.01 | locus YDR159W, strain sac3, active compounds read low 0.928 | locus YDR162C, strain NBP2, active compounds read low 1.01 | locus YDR195W, strain ref2 1.03 | locus YDR297W, strain sur2, active compounds read low 0.991 | locus YDR318W, strain mcm21, active compounds read low 1.01 | locus YDR334W, strain swr1, active compounds read low 1.02 | locus YDR335W, strain msn5, active compounds read low 0.962 | locus YDR363W, strain ESC2, active compounds read low 0.994 | locus YDR388W, active compounds read low 1.03 | locus YDR502C, strain sam2, active compounds read low 1.03 | locus YEL003W, strain gim4, active compounds read low 1.01 | locus YEL037C, strain rad23, active compounds read low 1 | locus YEL061C, strain CIN8 (second series), active compounds read low 1.01 | locus YEL061C, strain CIN8, active compounds read low 1.01 | locus YER002W, strain NOP16, active compounds read low 1.03 | locus YER015W, strain faa2, active compounds read low 0.995 | locus YER016W, strain bim1, active compounds read low 0.954 | locus YER110C, active compounds read low 1.04 | locus YER111C, strain swi4, active compounds read low 1 | locus YER155C, strain BEM2 (second series), active compounds read low 0.953 | locus YER155C, strain BEM2, active compounds read low 1.01 | locus YER167W, strain BCK2, active compounds read low 1.01 | locus YFR010W, strain ubp6, active compounds read low 0.99 | locus YGL078C, strain dbp3, active compounds read low 1.03 | locus YGL086W, strain mad1, active compounds read low 1.02 | locus YGL167C, strain pmr1, active compounds read low 1.02 | locus YGL173C, strain kem1, active compounds read low 0.97 | locus YGL227W, strain vid30, active compounds read low 1.03 | locus YGL240W, strain doc1, active compounds read low 0.992 | locus YGL248W, strain PDE1, active compounds read low 1.01 | locus YGL253W, strain hxk2, active compounds read low 0.99 | locus YGR078C, strain PAC10, active compounds read low 0.996 | locus YGR135W, strain pre9, active compounds read low 1.01 | locus YGR229C, strain SMI1, active compounds read low 0.996 and 0.979 | locus YGR252W, strain gcn5, active compounds read low 1.08 | locus YHR013C, strain ard1, active compounds read low 0.942 | locus YHR027C, strain rpn1, active compounds read low 0.975 | locus YHR030C, strain SLT2, active compounds read low 1.01 and 0.982 | locus YHR079C, strain IRE1 (second series), active compounds read low 1.01 | locus YHR079C, strain IRE1, active compounds read low 1.01 | locus YHR094C, strain hxt1, active compounds read low 1.03 | locus YHR129C, strain ARP1, active compounds read low 1.01 | locus YHR142W, strain chs7, active compounds read low 0.957 | locus YHR200W, strain rpn10, active compounds read low 1.04 | locus YIL066C, strain RNR3, active compounds read low 1 | locus YIL073C, strain SPO22, active compounds read low 1.04 | locus YIL125W, strain kgd1, active compounds read low 1.03 | locus YIR030C, strain dcg1, active compounds read low 1.03 | locus YJL092W, strain hpr5, active compounds read low 0.988 | locus YJL095W, strain BCK1 (second series), active compounds read low 0.987 | locus YJL095W, strain BCK1, active compounds read low 0.999 and 0.96 | locus YJL115W, strain asf1, active compounds read low 1 | locus YJL129C, strain trk1, active compounds read low 0.963 | locus YJL134W, strain LCB3, active compounds read low 1.01 | locus YJL154C, strain vps35, active compounds read low 1.02 | locus YJL164C, strain tpk1, active compounds read low 0.971 | locus YJL166W, strain qcr8, active compounds read low 0.987 | locus YJL168C, strain set2, active compounds read low 1.04 | locus YJL187C, strain SWE1 (second series), active compounds read low 1.01 | locus YJL187C, strain SWE1, active compounds read low 0.989 | locus YJR043C, strain POL32, active compounds read low 1.01 | locus YJR066W, strain TOR1, active compounds read low 0.926
